IP6K1 inhibitor: IP6K1 kinase inhibition; Q92551; IP6K1 kinase, ADP-Glo luminescence, 2 h; stronger effect = lower value; activity change, % (series mostly up to about 58 µM); 140,000 compounds, 0.81% hits; AID 1645851; in the data active = activity change below about -25%
Target sequence (Q92551 whole entry, looked up): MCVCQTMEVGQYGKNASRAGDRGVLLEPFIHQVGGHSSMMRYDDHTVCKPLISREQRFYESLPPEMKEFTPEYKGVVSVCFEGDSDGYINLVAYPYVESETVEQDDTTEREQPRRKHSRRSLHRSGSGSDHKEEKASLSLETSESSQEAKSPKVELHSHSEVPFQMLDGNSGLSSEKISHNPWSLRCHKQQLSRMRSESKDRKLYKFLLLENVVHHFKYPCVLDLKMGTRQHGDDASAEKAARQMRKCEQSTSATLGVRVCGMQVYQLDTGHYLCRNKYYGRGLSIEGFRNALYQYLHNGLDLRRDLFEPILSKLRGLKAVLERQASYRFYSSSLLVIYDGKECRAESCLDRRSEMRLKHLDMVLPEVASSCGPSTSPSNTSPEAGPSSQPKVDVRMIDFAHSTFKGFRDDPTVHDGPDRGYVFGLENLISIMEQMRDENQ
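ADP-Glo luminescence measures ADP made by human IP6K1 during a 2 h RT reaction with ATP/IP6 (mix at 1.3 mM/130 uM); top library doses 57.5 and 19.1 uM final.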
KDM5B inh: blocks human KDM5B histone demethylase activity; Q9UGL1; KDM5B demethylase, FDH-coupled NADH fluorescence (FDH is formaldehyde dehydrogenase); Potency, µM (highest dose often 57.7 µM), usual class: inhibitors; 220,000 compounds, 2.6% hits; AID 1347165; active = well fitted inhibition curve with a large enough effect; inconclusive = small, poorly fitted or top-dose-only effect; inactive = no such curve, though single readings can be large or run the other way; note: nearly all actives have a fitted effect of over 70% in size
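qHTS format, multiple compound concentrations. Buffer 50 mM HEPES pH 7.5/0.01% Tween-20; 200 nM KDM5BΔAP final; 10 min compound preincubation; substrate-mix levels 12.5 µM peptide, 25 µM α-KG, 0.25 mM NAD⁺; 30 min RT; ΔRFU.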
A number is an active result; 0 = inactive; ? = inconclusive; - = no result given; ! = repeats disagree. Rows were chosen to be rich in hits. Some 2.7% of all compounds tested hit in one or more screens of this group.

SMILES	IP6K1 inhibitor	KDM5B inh
COc1ccc(Cc2nc3nccc(-c4ccc5c(c4)OCCCO5)n3n2)cc1	0	?
O=C(N[C@H]1CCN2C(=O)c3ccccc3NC(=O)[C@@H]2C1)c1cccs1	0	?
O=C(NC1CCN(CC(F)(F)F)CC1)c1ccc(-c2cccc(F)c2)nc1	0	-
Cc1noc(C)c1-c1cc2cc(CO)oc2c(N2CCN(c3ccccn3)CC2)n1	0	?
Cc1ccc(Oc2ccc(S(=O)(=O)N3CCCC3)cn2)c(Br)c1	-	0
COc1ccc(Nc2ccc3c(n2)CN(Cc2ccc(F)cc2)C(=O)CO3)cn1	0	?
Cc1cn2nc(C(=O)NCc3cccc(C(F)(F)F)c3)cc2c(N2CCSCC2)n1	0	28µM
COc1cccc(CC(=O)N2CC(CNc3ccccc3)C3(C2)CN(c2ccccc2)C3)c1 (stereo not given)	0	18µM
O=C(Nc1ccc(Cl)cc1C(F)(F)F)c1ccc(F)cc1	-	0
O=C(c1ccc(-c2ccco2)cc1)N1CCOC(c2ccccc2)C1 (stereo not given)	0	28µM
COc1cc2c(cc1OC)C(C[C@H]1CN(S(=O)(=O)c3ccc(C#N)cc3)CC[C@H]1CC(=O)O)=NCC2	0	28µM
CCOC(=O)c1cccc(NCC2=CC(C)(C)COc3ccc(OC)cc32)c1	0	-
O=C(NCCC1=CCCCC1)c1cc2c(s1)CN(C1CCCC1)C2	0	?
CNC(=O)C1CCN(C(=O)c2ccc(-c3ccccc3OC)cc2)CC1	0	-
O=C(NCC1(N2CCCCC2)CCCCC1)c1cccc(NC(=O)c2cccs2)c1	-	0
CC(C(=O)Nc1nccs1)N1CCN(c2nccnc2C#N)CC1 (stereo not given)	0	0
O=C(OCc1ccccc1)c1c[nH]c2ccccc12	-	0
Cc1ccc(NC(=O)C(=O)c2c(C)[nH]c3ccccc23)cc1Cl	-	0
COc1ccc(C(=O)Nc2ccc(-c3noc([C@@H]4CCCN4Cc4ccc(Cl)cc4)n3)cn2)cc1	0	31.6µM
CC1(C)CC(Nc2nccc(-c3cnn(-c4ccccc4)c3)n2)CC(C)(C)N1	0	28µM
O=C(Nc1ccc2c(N3CCCC3)ncnc2c1)c1ccccc1Br	0	0
Cc1ccc(C(=O)CC(=O)c2ccc(Cl)cc2)c(O)c1	-	0
Cc1cccc2ncc(C(=O)N3CCC4(CCNC(=O)CC4)CC3)c(=O)n12	0	22µM
COc1ccc(CC(=O)Nc2ccc3ncnc(N4CCCC4)c3c2)c(Cl)c1	0	?
CC(Cn1cncn1)Nc1ccc(-c2nc(Cc3ccc(F)cc3)no2)cn1 (stereo not given)	0	25µM
SMILES	IP6K1 inhibitor	KDM5B inh
Cc1ccc(NC(=O)Nc2cccn3nc(C)nc23)cc1	0	0
Cc1ccc(CCC(=O)O)cc1Cl	-	0
FC(F)(F)c1cnc(Sc2nnc(C3CC3)n2C2CC2)c(Cl)c1	-	0
O=c1cc(-c2cccnc2)oc2c(-c3ccc(O)c(F)c3)nccc12	0	0
O=C(NCc1ccc(F)cc1)Nc1c(NC2CCCCC2)c2ccccc2oc1=O	-	0
COCCCNc1ncccc1-c1cc(-c2ccccc2)nc2c(C)noc12	0	40µM
O=C(c1cc2n(n1)CC(c1ccc3c(c1)OCO3)OC2)N1CCCC1 (stereo not given)	0	28µM
O=C(Nc1ccc(N2CCOCC2)cc1)C1(CCO)CCN(Cc2ccccc2)C1 (stereo not given)	0	0
COc1cc2c(cc1OC)C(C[C@H]1CN(C(=O)Nc3cccc(C(C)=O)c3)CC[C@H]1CC(=O)O)=NCC2	0	28µM
CN(Cc1ccccc1)C(=O)C1(C)CCCc2cnc(N(C)C)nc21 (stereo not given)	0	31.6µM
O=C(Cn1ccn2nc(-c3ccccc3)c(CO)c2c1=O)NCCc1ccc(Cl)cc1	0	28.2µM
CCCCc1ccc(NC(=O)Cn2ccn3nc(-c4ccccc4)c(CO)c3c2=O)cc1	0	25.1µM
NCc1ccc(-c2cccc(O)c2)cc1	0	?
CCc1noc(-c2ccn3c(CNC(=O)c4ccncc4)nnc3c2)n1	0	25µM
CCN(CC)C(=O)c1cc2c(s1)CCC(C(=O)N1CCN(c3ccccc3)CC1)C2 (stereo not given)	0	0
O=C(O)Cn1ccc2cc(OCCc3cccc(-c4ccccc4)c3)cnc21	0	?
COc1ccc(C2Cn3nnc(C(=O)N4CCN(C(=O)Cc5ccc(Cl)cc5)CC4)c3CO2)cc1 (stereo not given)	0	0
O=C(C1CN(C2CCCCC2)C(=O)N1)N1CCc2ccccc2C1 (stereo not given)	0	-
CC(=O)c1ccccc1NCC(=O)Nc1ccccc1	-	0
COC(=O)c1ccc(NC(=O)c2c(C)oc3ccn(Cc4ccc(F)cc4)c(=O)c23)cc1	0	?
Cc1noc(-c2ccn3c(CNC(=O)c4ccncc4)nnc3c2)n1	0	0
COc1cccc(C(=O)N2CCN(c3ccc4ncc(-c5cccc(C(F)(F)F)c5)n4n3)CC2)c1	0	-
COc1ccc(N2CC(c3noc(-c4ccc(N(C)C)cc4)n3)CC2=O)cc1 (stereo not given)	0	35.5µM
C/C(=C/C(=O)C(F)(F)F)N1CCc2ccccc2C1	-	0
COc1ccc(NC(=O)[C@@H]2C[C@H](c3ccc(F)cc3)N(Cc3csc(C)n3)C2)c(C)c1	0	?
SMILES	IP6K1 inhibitor	KDM5B inh
O=C(NCCc1ccccc1F)c1cc(Br)cn2ccnc12	0	28µM
Cc1cc(C[C@@H]2COC[C@@H]2NC(=O)c2cc(-c3ccccc3O)n[nH]2)on1	0	0
COCCN1C(=O)c2cccn2CC1CNC(=O)Cc1cccc(F)c1 (stereo not given)	0	0
COc1ccccc1-c1ccc(CN2CCC(NC(=O)Nc3ccccc3F)C2)cc1 (stereo not given)	0	-
Cc1ccccc1CN1Cc2nc(Nc3ccccc3)ccc2OCC1=O	0	?
COc1cc(C(=O)N2N=C(C)CC2(O)C(F)(F)F)cc(OC)c1OC (stereo not given)	-	0
COc1cc(F)cc(-c2cccc(CCOc3cnc4c(ccn4CC(=O)O)c3)c2)c1	0	32µM
O=C(CCc1nc(-c2ccccc2)c(-c2ccccc2)o1)N1CCCCC1	-	0
CC1CCCCC1NC(=O)c1cc(-c2ccccc2)nc2ccccc12 (stereo not given)	-	0
Cc1cc(C(=O)CSc2nnc(CN3CCCC3)n2-c2ccccc2)c(C)n1C1CC1	-	0
CC(C)OCCCNC(=O)COc1ccc2c(-c3ccccc3)cc(=O)oc2c1	-	0
FC(F)(F)c1ccc(N2C3CCC2CN(Cc2ccc(-c4cccs4)cc2)C3)cc1	0	28µM
Cc1ccc(-c2nc(-c3cccs3)c(-c3cccs3)[nH]2)cc1	0	?
Cc1ccc2oc(C(=O)N[C@H]3COC[C@H]3Cc3cc(C)no3)c(C)c2c1	0	16µM
COc1ccc(NC(=O)c2ccc3c(c2)OCCN(c2ccccc2)C3)cn1	0	?
CS(=O)(=O)c1ccc(OC[C@H]2C[C@@H](NC(=O)C3CCOCC3)[C@H](O)[C@@H]2O)cc1	0	32µM
CN1Cc2cccn2CC1CNC(=O)c1ccsc1 (stereo not given)	0	20µM
O=C(Nc1cc(F)cc(F)c1)Nc1cccc(-c2ccc(N3CCOCC3)nn2)c1	0	?
O=C1NCCCCCCN(Cc2cccc(OC(F)(F)F)c2)[C@H]2CCC[C@@H]12	0	5.6µM
CSc1ccc(-c2ccc3c(c2)C(=O)N2CC[C@H](NC(=O)c4cccs4)C[C@H]2C(=O)N3)cc1	0	28µM
CCc1ccc(N2CC(c3noc(-c4cnccn4)n3)CC2=O)cc1 (stereo not given)	0	0
O=C1Nc2ccc(-c3ccc4c(c3)OCO4)cc2C(=O)N2CCN(C(=O)COc3ccccc3)C[C@H]12	0	28µM
Cc1cc(C(C)(C)C)cc(C)c1Cn1c(Cl)nc2c1c(=O)n(C)c(=O)n2C	-	0
